Measurements as given in PubChem BioAssay (NCATS).
Values joined by “and” are separate entries in the source; they are usually repeats but may differ in a detail not shown here. Equal values may be shown once. Inconclusive results are not listed. Active and inactive are the calls of the source. The call rests on the fitted dose curve; in most records, active means well fitted curve in the direction sought with a large enough effect; inconclusive means small, poorly fitted or top-dose-only effect, or another doubt; inactive means no such curve, though single readings can be large; an effect the other way counts as inactive or inconclusive.

Columns and labels:
[1] = MultiTox-Fluor Cytotoxicity Assay - LYMP1-002 - Dead Cells (AID 960); further: nearly all actives have a fitted effect of over 60% in size
Outline: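 Human lymphoblastoid cells (LYMP1-002), 2500/well in complete medium, were exposed to compounds for 16 hr at 37 C. Dead-cell protease activity was read as bis-AAF-R110 fluorescence (Ex/Em 485/520), normalized to DMSO and 15 uM tetraoctylammonium bromide; AC50 from Hill fits.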

[2] = Cell Viability - LYMP1-003 - Assay at 24 hr (AID 963)
Outline: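 Human lymphoblastoid LYMP1-003 cells (2500/well) were rested 5 hr at 37 C, then exposed to compounds in complete medium for 24 hr at 37 C. Cellular ATP was quantified by CellTiter-Glo luminescence, and AC50 values came from Hill fits of concentration-response data.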

[3] = Cell Viability - LYMP1-003 - Assay at 40 hr (AID 964); further: nearly all actives have a fitted effect of over 60% in size
Outline: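 Human lymphoblastoid LYMP1-003 cells, 2500/well in complete medium, rested 5 hr at 37 C, then exposed to compounds for 40 hr at 37 C. Viability read as intracellular ATP by CellTiter-Glo luminescence; AC50 from Hill fits of concentration-response data.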

[4] = Cell Viability - LYMP2-003 (AID 965);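 further: cells exposed to compounds for 24 h before reading; nearly all actives have a fitted effect of over 50% in size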
Outline: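 Human lymphoblastoid cells (2500/well) were pre-incubated 5 hr at 37 C, then exposed to compounds over a concentration range for 24 hr at 37 C. Intracellular ATP was read by CellTiter-Glo luminescence; AC50 came from Hill-equation fits.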

[5] = Cell Viability - LYMP2-004 (AID 966); further: nearly all actives have a fitted effect of over 65% in size
Outline: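 Human lymphoblastoid cells (2500/well) in complete medium were treated with compounds for 24 hr at 37 C, then intracellular ATP was measured by CellTiter-Glo luminescence. AC50 values came from Hill-equation fits of concentration-response data.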

[6] = Cell Viability - LYMP2-009 (AID 968); further: nearly all actives have a fitted effect of over 55% in size
[7] = Cell Viability - LYMP2-011 (AID 969); further: nearly all actives have a fitted effect of over 60% in size
Outline: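 Human lymphoblastoid cells (2500/well) were plated in complete medium, preincubated 5 hr at 37 C, then exposed to compounds for 24 hr at 37 C. Intracellular ATP was read by CellTiter-Glo luminescence, and AC50 came from Hill-equation concentration-response fits.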

Measured: Potency
Potency means the concentration at half of the fitted maximal effect.

O=[N+]([O-])c1ccccc1
inactive: [1] | [2] | [3] | [4] | [5] | [6] | [7]

Clc1ccccc1Cl
inactive: [1] | [2] | [3] | [4] | [5] | [6] | [7]

[O]=[Cd]
inactive: [1] | [2] | [3] | [4] | [5] | [6] | [7]

ClC=C(Cl)Cl
inactive: [2] | [3] | [4] | [5] | [6] | [7]

C[C@]12CCC(=O)C[C@@H]1CC[C@@H]1[C@@H]2CC[C@]2(C)[C@@H](O)CC[C@@H]12
inactive: [2] | [3] | [4] | [5] | [6] | [7]

O=CC=O
inactive: [1] | [2] | [3] | [4] | [5] | [6] | [7]

COc1ccc2c(c1OC)C(=O)OC2C1c2cc3c(cc2CCN1C)OCO3 (stereo not given)
inactive: [1] | [2] | [3] | [4] | [5] | [6] | [7]

[Cl-].[Cl-].[Hg+2]
active: [2] 7.94 µM | [3] 1 µM | [4] 0.794 µM | [5] 0.251 µM | [6] 10 µM | [7] 12.6 µM

S=C=S
inactive: [1] | [2] | [3] | [4] | [5] | [6] | [7]

O=C1C2CC=CCC2C(=O)N1SC(Cl)(Cl)Cl (stereo not given)
active: [1] 5.01 µM | [2] 12.6 µM | [3] 20 µM | [4] 12.6 µM | [5] 10 µM | [6] 6.31 µM and 5.01 µM | [7] 6.31 µM

C=CCN=C=S
inactive: [1] | [2] | [3] | [4] | [5] | [6] | [7]

CC(C)(C)c1cc(O)ccc1O
inactive: [1] | [2] | [3] | [4]
active: [5] 39.8 µM | [6] 50.1 µM

O=Cc1ccco1
inactive: [1] | [2] | [3] | [4] | [5] | [6] | [7]

CC(C)CCON=O
inactive: [1] | [2] | [3] | [4] | [5] | [6] | [7]

ClCC1CO1 (stereo not given)
inactive: [1] | [2] | [3] | [4] | [5] | [7]

CCCCCCCCOC(=O)c1ccccc1C(=O)OCCCCCCCC
inactive: [1] | [2] | [3] | [4] | [5] | [6] | [7]

C[C@H]1CC[C@@H]2[C@@H](C)[C@H]3[C@H](C[C@H]4[C@@H]5CC=C6CC(O[C@@H]7O[C@H](CO)[C@H](O)[C@H](O[C@@H]8O[C@H](CO)[C@@H](O)[C@H](O)[C@H]8O)[C@H]7O[C@H]7O[C@@H](C)[C@H](O)[C@@H](O)[C@H]7O)CC[C@]6(C)[C@H]5CC[C@]34C)N2C1 (stereo not given in full)
inactive: [1]
active: [2] 20 µM | [3] 39.8 µM | [5] 50.1 µM | [6] 39.8 µM | [7] 39.8 µM

COC1=CC(=O)O[C@@H](/C=C/c2ccccc2)C1
inactive: [1] | [2] | [3] | [4] | [5] | [6] | [7]
